High-throughput results: PubChem, The Scripps Research Institute Molecular Screening Center
DAX1 inh-1 = DAX1 (NR0B1) inhibition, primary screen; HEK293T StAR-luciferase reporter, SF-1/DAX-1 repression relief; inhibition, % at 6.8 µM; hit rate 1.1% among 370,000; AID 652010;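 active means inhibition above the mean over all tested compounds plus 3 SD, cut at about 3.6% in these data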;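 further: higher inhibition means more luminescence from relief of DAX-1 repression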
DAX1 inh-2 = NR0B1 (DAX1) inhibition; hit rate 0.99% among 340,000; AID 504766; HEK293 Gal4-DAX1 luciferase reporter, luminescence; P51843; inhibition, % at 6.75 µM;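 active means inhibition above the mean over all tested compounds plus 3 SD, cut at about 4.2% in these data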;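 further: inhibition shows as a rise in luminescence from relieved DAX1 repression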
Target sequence (P51843 207-470 limits assumed): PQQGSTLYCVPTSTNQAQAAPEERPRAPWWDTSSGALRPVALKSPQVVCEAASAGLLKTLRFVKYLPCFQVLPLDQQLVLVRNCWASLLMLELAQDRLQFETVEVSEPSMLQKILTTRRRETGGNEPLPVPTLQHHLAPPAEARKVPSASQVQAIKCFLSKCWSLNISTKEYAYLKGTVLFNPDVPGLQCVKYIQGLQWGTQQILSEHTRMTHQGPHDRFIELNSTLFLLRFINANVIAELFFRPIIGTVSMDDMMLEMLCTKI
AHR activator = activates the human aryl hydrocarbon receptor. P35869. AHR-responsive luciferase reporter cells, luminescence. activation, % at 5 µM. hit rate 2.5% among 320,000. AID 2796; in the data active means activation above about 47%
ssDAF12 agonist = activators of S. stercoralis DAF-12 nuclear receptor | hit rate 1% among 370,000 | HEK293 ssDAF-12/GRIP1 lit1-tk-luc reporter, luminescence; % of 3 µM dafachronic acid response | activation, % at 6.8 µM;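 active means activation above the mean over all tested compounds plus 3 SD, cut at about 0.9% in these data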
hcDAF12 agonist = activators of H. contortus DAF-12 nuclear receptor | HEK293 hcDAF-12 lit1-tk-luc reporter, luminescence; 0% DMSO, 100% Δ7-dafachronic acid | activation, % at 6.8 µM | hit rate 1.4% among 370,000;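 active means activation above the mean of all tested compounds plus 3 SD, cut at about 5.5% in these data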
hgDAF-12 ag = hgDAF-12 agonism, primary luciferase screen | activation, % at 6.8 µM | AID 687014 | HEK293 GAL4-hgDAF12 UAS-luciferase reporter, agonist luminescence; normalized to butyrate control | hit rate 1.8% among 370,000;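 active means activation above a cutoff set at the mean of all screened compounds plus 3 SD, cut at about 10% in these data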
LXR ag = activates human LXR-beta, counter-screen for hcDAF-12 agonists. shares compounds with hcDAF12 agonist. HEK293 Gal4-LXR tk-luc reporter, luminescence, 24 h; normalized: DMSO 0%, positive control 100%. AID 743027. 3,400 tested, under 10 active. activation, % at 6.8 µM;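 active means mean percent activation of the reporter above a cutoff set as the average over tested compounds plus their standard deviation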
hcDAF12 ag = confirmation of H. contortus DAF-12 agonists; shares compounds with hcDAF12 agonist; HEK293 hcDAF-12 lit1-tk-luc reporter, luminescence; % of Δ7-dafachronic acid response; activation, % at 6.8 µM; hit rate 61% among 3,400; AID 743032;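 active means mean activation across triplicate tests above the threshold derived from the earlier primary screen, cut at about 5.5% in these data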
Each line names hits and unclear results; the compound was inactive in the other large screens (follow-up assays come after a bar, where shown). An excerpt weighted towards active compounds, which were near 5.7% of everything screened.

CC(=O)Nc1ccc(N/C(=N\S(=O)(=O)c2ccccc2)c2ccccc2)cc1	none
CCC(C)N=CC1=C(O)C(C(=O)OC)C(C)(C)CC1=O (configuration not stated)	none
CN(C)Cc1c(C(=O)Nc2ccccc2)[nH]c2ccccc12	AHR activator 72, hcDAF12 agonist 7.1 | LXR ag inactive | hcDAF12 ag inactive
COCCNC(=O)c1ccc2ccccc2n1	none
c1ccc(-c2noc(-c3cccc4ccccc34)n2)cc1	DAX1 inh-1 3.7, AHR activator 51, ssDAF12 agonist 2.9, hcDAF12 agonist 17, hgDAF-12 ag 12 | LXR ag inactive | hcDAF12 ag 16
COc1cc(NC(=O)C2CCCC2)c(OC)cc1Cl	none
O=S1(=O)NC2c3ccccc3CC2O1 (configuration not stated)	none
COc1ccc(Nc2nc(-c3sc(NC(C)=O)nc3C)cs2)cc1	none (no result: DAX1 inh-1, DAX1 inh-2, ssDAF12 agonist, hcDAF12 agonist, hgDAF-12 ag)
CC1CCCCN1C(=O)CSc1nnc(-c2ccccc2O)o1 (configuration not stated)	ssDAF12 agonist 1.7, hcDAF12 agonist 15, hgDAF-12 ag 16 | LXR ag inactive | hcDAF12 ag 20
NS(=O)(=O)c1ccc(NC(=S)NCc2ccco2)cc1	hcDAF12 agonist 7.2 | LXR ag inactive | hcDAF12 ag inactive
Cc1ccc(NC(=O)c2ccc(F)cc2F)cc1	hcDAF12 agonist 8.9 | LXR ag inactive | hcDAF12 ag inactive
CCCN1C(=O)c2ccc(C(=O)Nc3nccs3)cc2C1=O	none
Fc1ccc(-c2nc3ccc(Cl)cn3c2Cc2ccsc2)cc1	none (no result: DAX1 inh-2, AHR activator)
C=CC(=O)Nc1ccc(CN2C(=O)N(c3c(Cl)c(OC)cc(OC)c3Cl)Cc3cnc(NCCCCN(CC)CC)nc32)cc1	none (no result: DAX1 inh-1, ssDAF12 agonist, hcDAF12 agonist, hgDAF-12 ag)
C/C(=C\c1ccc(Br)cc1)C(=O)c1c(C)cc(C)[nH]c1=O	none (no result: AHR activator)
Cc1ccc2cc(/C=N/Nc3nc4ccccc4[nH]3)c(Cl)nc2c1	ssDAF12 agonist 0.9, hcDAF12 agonist 13.2, hgDAF-12 ag 11.5 (no result: AHR activator) | LXR ag inactive | hcDAF12 ag 14.9
O=C(Nc1ccccc1)c1ccc(F)cc1F	none
COc1ccc(Br)cc1/C=N/N1C(=O)CSC1=S	AHR activator 48.8, hcDAF12 agonist 7.1 | LXR ag inactive | hcDAF12 ag inactive
CC(CC(F)(F)F)N1CCC(n2nccc2NC(=O)CCOc2ccccc2)CC1 (configuration not stated)	none
O=C(CN1C(=O)NC2(CCCc3ccccc32)C1=O)Nc1ccccc1OC(F)F (configuration not stated)	none
CCC(=O)Nc1ccc(S(=O)(=O)Nc2c(C)nc3nc[nH]n3c2=O)cc1	none
CCCCn1cnc2c(sc3nc4c(cc32)CSC(C)(C)C4)c1=O	hcDAF12 agonist 7.0, hgDAF-12 ag 13 | LXR ag inactive | hcDAF12 ag 5.6
Cn1cccc1/C=C1\Cc2ccccc2C1=O	DAX1 inh-1 3.9, DAX1 inh-2 4.3, ssDAF12 agonist 1.7, hcDAF12 agonist 12, hgDAF-12 ag 19 | LXR ag inactive | hcDAF12 ag 9.4
CN(C)c1ccc(-c2cc3ccccc3c(=O)o2)cc1	ssDAF12 agonist 1.7, hcDAF12 agonist 9.5, hgDAF-12 ag 20 | LXR ag inactive | hcDAF12 ag 16
CCOC(=O)c1cc(C)n(S(=O)(=O)c2ccc(C)cc2)c1C	none
COc1ccc(Nc2nc(C)cc(C)c2C#N)c(OC)c1	none
COc1ccc(NC(=O)Nc2cccc3c2O[C@H](CN(C)C(=O)Nc2c(C)noc2C)[C@@H](C)CN([C@H](C)CO)C3=O)cc1	hcDAF12 agonist 7.0 | LXR ag inactive | hcDAF12 ag inactive
COC(=O)C1=C(Nc2ccccc2NC(=O)c2ccccc2C(=O)O)CSC1	ssDAF12 agonist 1.7, hcDAF12 agonist 7.5 | LXR ag inactive | hcDAF12 ag inactive
C#CCOCCOCCOCCNc1nc(N2CCN(C(=O)[C@H](CCCCN)n3cc([C@@H](N)CC(C)C)nn3)CC2)nc(N2CCN(C(=O)[C@H](Cc3cc4ccccc4[nH]3)n3cc([C@@H](N)CC(C)C)nn3)CC2)n1	hcDAF12 agonist 8.1 (no result: DAX1 inh-1, DAX1 inh-2, AHR activator) | LXR ag inactive | hcDAF12 ag inactive
Cc1nn(-c2ccccn2)c2c1-c1nc(N3CCOCC3)ncc1CC2	none
Cc1cnc(NC(=O)Nc2ccc(OCc3ccccc3)cc2)c(Br)c1	hcDAF12 agonist 7.3 | LXR ag inactive | hcDAF12 ag inactive
CC(=O)N(/N=C1/C(=O)Nc2ccccc21)c1ccccc1	ssDAF12 agonist 1.2, hcDAF12 agonist 12.2 | LXR ag inactive | hcDAF12 ag 10.5
Cc1ccc(NCC(=O)N/N=C/c2cc3ccccc3nc2Cl)cc1	AHR activator 60.2, ssDAF12 agonist 2.0, hcDAF12 agonist 7.6, hgDAF-12 ag 13.5 | LXR ag inactive | hcDAF12 ag 5.6
Cc1ccc(-n2cnc(=O)c3cccnc32)cc1	none
C=CCNc1nc(-c2sc(NC(C)=O)nc2C)cs1	none
O=C(COC(=O)c1ccc2c(c1)C(=O)N(Cc1ccncc1)C2=O)Nc1ccccc1[N+](=O)[O-]	hcDAF12 agonist 7.0 | LXR ag inactive | hcDAF12 ag 6.2
CC(C)c1ccc2c(c1)C1Cc3ccccc3C1N2 (configuration not stated)	AHR activator 51, hcDAF12 agonist 7.8 | LXR ag inactive | hcDAF12 ag inactive
CC(=O)Oc1ccc(-c2csc(Nc3ccc(Cl)cn3)n2)cc1	none
COc1cc(/C=N/Nc2ccc(C(=O)O)cc2)ccc1O	hcDAF12 agonist 6.8 | LXR ag inactive | hcDAF12 ag 6.4
Cc1ccc(N/C=C2\C(=O)C3(C)CCC2C3(C)C)cc1C (configuration not stated)	none
Nc1ncnc(Nc2ccccn2)c1[N+](=O)[O-]	none
CC1(C)Cc2c(sc(NC(=O)c3ccc(S(=O)(=O)N4CCCCCC4)cc3)c2C#N)C(C)(C)N1	none
COC(=O)c1sccc1NC(=O)c1ccc(C)cc1	none
COc1cc(/C=N/Nc2ccccn2)ccc1O	DAX1 inh-2 4.3, hcDAF12 agonist 7.3, hgDAF-12 ag 12 | LXR ag inactive | hcDAF12 ag 7.6
Cc1ccc(NC(=O)N2CCc3ccccc3C2)cc1	hcDAF12 agonist 7.4 | LXR ag inactive | hcDAF12 ag 6.7
Nc1nn(-c2ccccc2)c(N)c1N=Nc1ccccc1F	AHR activator 64, ssDAF12 agonist 2.1, hcDAF12 agonist 10, hgDAF-12 ag 18 | LXR ag inactive | hcDAF12 ag 8.8
C/C(CC(=O)Nc1ccc(N(C)C)cc1)=N\NC(=O)c1ccccn1	none
COc1ccc(CN(C)S(=O)(=O)c2nnc(NC(=O)c3ccccc3OC)s2)cc1OC	hcDAF12 agonist 7.7 | LXR ag inactive | hcDAF12 ag inactive
